For 30 compounds, inhibition results are on record in ChEMBL document CHEMBL4808148, “HDAC6 screening dataset using tau-based substrate in an enzymatic assay yields selective inhibitors and activators” (2021).

Test [1] has as its target T1, Protein deacetylase HDAC6 (Homo sapiens) (UniProt Q9UBN7).
T1 sequence (whole entry): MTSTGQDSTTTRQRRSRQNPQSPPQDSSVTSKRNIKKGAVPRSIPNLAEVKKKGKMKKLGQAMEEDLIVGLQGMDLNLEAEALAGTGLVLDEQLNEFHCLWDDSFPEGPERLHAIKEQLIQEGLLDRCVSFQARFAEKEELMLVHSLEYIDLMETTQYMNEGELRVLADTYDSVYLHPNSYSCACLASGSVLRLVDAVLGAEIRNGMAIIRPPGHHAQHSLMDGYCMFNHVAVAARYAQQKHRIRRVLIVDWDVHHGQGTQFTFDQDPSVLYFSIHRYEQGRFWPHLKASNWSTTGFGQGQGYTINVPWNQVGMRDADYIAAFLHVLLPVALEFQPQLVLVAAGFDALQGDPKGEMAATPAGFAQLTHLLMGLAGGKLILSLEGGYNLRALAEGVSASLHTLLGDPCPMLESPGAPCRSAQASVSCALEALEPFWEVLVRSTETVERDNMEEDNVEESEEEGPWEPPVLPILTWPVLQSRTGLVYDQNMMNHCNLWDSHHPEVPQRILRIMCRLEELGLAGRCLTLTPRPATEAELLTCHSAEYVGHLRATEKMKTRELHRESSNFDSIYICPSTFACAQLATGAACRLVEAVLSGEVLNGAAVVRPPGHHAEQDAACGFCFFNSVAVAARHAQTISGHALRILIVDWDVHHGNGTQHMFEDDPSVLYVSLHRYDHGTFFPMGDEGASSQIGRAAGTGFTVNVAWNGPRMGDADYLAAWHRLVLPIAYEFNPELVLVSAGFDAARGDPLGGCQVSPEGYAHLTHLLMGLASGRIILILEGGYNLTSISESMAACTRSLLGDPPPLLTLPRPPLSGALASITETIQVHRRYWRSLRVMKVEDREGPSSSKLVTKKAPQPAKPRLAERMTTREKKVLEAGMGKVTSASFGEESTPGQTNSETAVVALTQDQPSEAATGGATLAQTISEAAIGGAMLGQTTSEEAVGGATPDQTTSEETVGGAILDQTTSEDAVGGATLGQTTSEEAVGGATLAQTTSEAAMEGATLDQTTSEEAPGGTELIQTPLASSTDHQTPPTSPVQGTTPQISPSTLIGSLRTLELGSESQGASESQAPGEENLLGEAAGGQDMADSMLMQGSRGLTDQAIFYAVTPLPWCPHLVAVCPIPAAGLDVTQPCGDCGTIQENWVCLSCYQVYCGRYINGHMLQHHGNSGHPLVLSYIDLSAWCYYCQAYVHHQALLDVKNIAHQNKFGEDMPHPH
To be noted: at 10 µM.

For test [2], the target named is Protein deacetylase HDAC6 (Homo sapiens) (UniProt Q9UBN7). The note with it: at 10 µM. The source holds these as a separate data set.

Where “and” joins values, the source holds several entries; their conditions need not be identical. Equal values may be shown once. In all, about 5,600 compounds went through this assay and about 390 (7%) showed an effect of 50% or more. The sample holds strong results, similar compounds and a random draw of the others, so the mix is not that of the screen.

A word on the inhibition: it is the change of the read-out against control, counted positive when it falls. In the case of `CCCCCCNC(=O)n1cc(F)c(=O)[nH]c1=O`, the inhibition in test [1] was determined as 5.48%.
The same measure, in the same setting: under `COc1ccccc1N1CCN(CCCCNC(=O)c2ccc(-c3ccc(C(C)=O)cc3)cc2)CC1` stands 1.38%.
The same measure, in the same setting: the result for `COc1ccc(Cc2nc(O)c3c(C)nc([C@@H](CCCc4ccccc4)[C@@H](C)O)n3n2)cc1OC` reads -9.71%; that for `CN1C(=O)c2c(nn(Cc3ccc(-c4cccc(F)n4)cc3)c2Nc2ccccc2)N2C1=N[C@@H]1CCC[C@@H]12`, -2.77%; that for `O=C(O)c1cc([N+](=O)[O-])ccc1NCCCc1ccccc1`, 109%.
Still for that read-out and setting: the result for `COC(=O)Nc1ccc(-c2nc(N3CCOCC3)c3cnn(C4CCN(C(=O)OC)CC4)c3n2)cc1` reads 21.1%; that for `COc1ccc2[nH]c([S@@+]([O-])Cc3ncc(C)c(OC)c3C)nc2c1`, 26.7%; that for `COC(=O)N1CCN(Cc2cccc(NC(=O)Nc3ccc(C)nc3)c2F)CC1`, 57.5%.
For the compound `CC1(c2ccccc2)OC(C(=O)O)=CC1=O` (stereo not given), the inhibition in test [1] was -2.75%.
The same measure, in the same setting: under `C#Cc1cccc(Nc2ncnc3cc(OCCOC)c(OCCOC)cc23)c1` stands 32.3%; under `Cc1ccc(Nc2ncc3c(n2)N(C)C(=O)N(c2cc(NC(=O)c4cccc(C(F)(F)F)c4)ccc2C)C3)cn1`, 2.43%.
Still for that read-out and setting: the result for `CCC(CC)(CC(=O)Nc1cccc(/C=C/c2nc(C3CCC3)cs2)c1)C(=O)O` reads 87.3%; that for `CO[C@@H]1COCC[C@@H]1N[C@@H]1CC[C@@](C(=O)N2CCc3ncc(C(F)(F)F)cc3C2)(C(C)C)C1`, 41.3%.
On the same count and under the same terms, under `Cn1cnc([N+](=O)[O-])c1Sc1ncnc2[nH]cnc12` stands 12.8%; under `NC(CC(F)C(=O)O)C(=O)O` (racemic), 38.9%.
For the compound `Ic1cc(-c2ccccc2)ncn1`, in test [1], the inhibition is 25.2%.
Turning to `COc1ccc(C(=O)c2ccccc2O)c(O)c1`, the inhibition in test [1] is 8.93%.
The same measure, in the same setting: the result for `O=C(Nc1ccccc1)Nc1ccc(-c2ccc(C(=O)[C@@H]3CCC[C@H]3C(=O)O)cc2)cc1` reads 4.7% and 12.5%; that for `O=S(=O)(Cc1ccccc1)Nc1ccc(-c2ccc3c(cnn3-c3ccc(F)cc3)c2)c(C(F)(F)F)c1`, -8.14%; that for `O=C(/C=C/c1ccc(O)c(O)c1)c1ccc(O)cc1O`, 97.5%.
For `NC1(c2ccc(-c3nc4ccn5c(=O)[nH]nc5c4cc3-c3ccccc3)cc2)CCC1`, the inhibition in test [1] is 12.5%.
Turning to Mangafodipir (trisodium), CHEMBL5308448, in test [2], the inhibition worked out at 18%.
The same measure, in the same setting: under hemin, CHEMBL5308479 stands 56.4%; under NKP-1339, CHEMBL5308480, 34.9%.
Consider `CC(C)[C@@H](C)/C=C/[C@@H](C)[C@H]1CC[C@H]2/C(=C/C=C3\C[C@@H](O)CC[C@@H]3C)CCC[C@]12C`, for which the inhibition in test [1] stood at 11.8%.
Same read-out and setting: under `Cc1ccc([N+](=O)[O-])cc1S(=O)(=O)N(C)C` stands 6.18%; under `COc1cccc(CCc2ccccc2OCC(CN(C)C)OC(=O)CCC(=O)O)c1` (stereo not given), -7%.
The same measure, in the same setting: under `Cc1csc(-c2nnc(Nc3ccc(Oc4ncccc4-c4ccnc(N)n4)cc3)c3ccccc23)c1` stands 72.1%.
The same measure, in the same setting: under `CN(C)CCN(Cc1cccs1)c1ccccn1` stands 11.5%; under `Cc1cc(C)c2nc(-c3ccccn3)cc(C(=O)Nc3ccc(S(=O)(=O)Nc4onc(C)c4C)cc3)c2c1`, -6.66%.
